This passage reports potency estimated from few doses results from paper PMC11062922 (Nature Chemical Biology, 2023).

Read-outs that look alike come from different tables or passages of the source.

What all share (set-up): species or system human, MV4-11 + K-562 + COLO205 + SK-N-BE2 + OVCAR-8
In one assay the test system is CAMKK2. The note with it: read-out: apparent Kd, compound concentrations: 100 nM and 1000 nM (sheet 'Samples'), n = 1.
The subject of a further assay is JAK1. The note with it: read-out: apparent Kd, n = 1.
The subject of a further assay is LATS1. The note with it: read-out: apparent Kd, compound concentrations: 100 nM and 1000 nM (sheet 'Samples'), n = 1.
Another assay relates to MARK2. The note with it: read-out: apparent Kd, compound concentrations: 100 nM and 1000 nM (sheet 'Samples'), n = 1.
The next assay has as its system MARK3. The settings on record: read-out: apparent Kd, compound concentrations: 100 nM and 1000 nM (sheet 'Samples'), n = 1.
The next assay concerns PRKACB. The note with it: read-out: apparent Kd, n = 1.
The next assay relates to PRKCD. The settings on record: read-out: apparent Kd, compound concentrations: 100 nM and 1000 nM (sheet 'Samples'), n = 1.
In the next assay the test system is RPS6KA3. The note with it: read-out: apparent Kd, compound concentrations: 100 nM and 1000 nM (sheet 'Samples'), n = 1.
For another assay, the system named is TBK1. The settings on record: read-out: apparent Kd, compound concentrations: 100 nM and 1000 nM (sheet 'Samples'), n = 1.
A further assay has as its system MTHFD1. The settings on record: read-out: apparent Kd, n = 1.
Another assay deals with AGK. The settings on record: read-out: apparent Kd, n = 1.
A further assay deals with MAPK7. The note with it: read-out: apparent Kd, compound concentrations: 100 nM and 1000 nM (sheet 'Samples'), n = 1.
The subject of another assay is NEK3. The settings on record: read-out: apparent Kd, compound concentrations: 100 nM and 1000 nM (sheet 'Samples'), n = 1.
A further assay deals with PKN2. The note with it: read-out: apparent Kd, n = 1.
A further assay relates to PRKDC. The settings on record: read-out: apparent Kd; compound concentrations:100 nM and 1000 nM (sheet 'Samples'); n = 1.
The subject of a further assay is T1, T10.
T1 construct: gene NAT10
The note with it: read-out: apparent Kd; compound concentrations:100 nM and 1000 nM (sheet 'Samples'); n = 1.

A further assay deals with MDN1. The note with it: read-out: apparent Kd, n = 1.
A further assay concerns MAP3K6. The note with it: read-out: apparent Kd, compound concentrations: 100 nM and 1000 nM (sheet 'Samples'), n = 1.
The subject of the next assay is IRAK4. The note with it: read-out: apparent Kd, compound concentrations: 100 nM and 1000 nM (sheet 'Samples'), n = 1.
For another assay, the system named is RAB14. The note with it: read-out: apparent Kd, n = 1.
[1] abbreviates: compound concentrations:100 nM and 1000 nM (sheet 'Samples').

In the case of `O=C1N=C(NCc2cccs2)SC1Cc1ccc2ncccc2c1` (stereo not shown) [RO4629078-000], the potency estimated from few doses in the assay with CAMKK2 (CATDS: 1.0556199661625101E-2) is 586 nM; in the assay with JAK1 (compound concentrations: 100 nM and 1000 nM (sheet 'Samples'), CATDS: 8.4918440228529003E-3) it was 1060 nM; in the assay with LATS1 (CATDS: 8.7867541844469099E-3) it was 953 nM; with MARK2 (CATDS: 7.7790140637755802E-3) it was 1430 nM; in the assay on MARK3 (CATDS: 8.2190831573709308E-3), 1180 nM; in the assay on PRKACB (compound concentrations: 100 nM and 1000 nM (sheet 'Samples'), CATDS: 8.4250069561530305E-3), 1080 nM. In addition, the potency estimated from few doses is 1170 nM with PRKCD (CATDS: 8.2287657459755997E-3), 1090 nM in the assay with RPS6KA3 (CATDS: 8.4062550540876194E-3) and 1490 nM with TBK1 (CATDS: 7.6855251717376097E-3).
`O=C1N=C(NCCc2ccccn2)S/C1=C\c1ccc2ncccc2c1` [RO4508346-000]: the potency estimated from few doses in the assay on MTHFD1 (compound concentrations: 100 nM and 1000 nM (sheet 'Samples'), CATDS: 6.5916651027534801E-2) is 1980 nM.
In the case of `Cl.Cl.Cl.c1ccc(Oc2ccc(Nc3ccnc4cc(-c5ccc(CN6CCNCC6)o5)ccc34)cc2)nc1.c1ccc(Oc2ccc(Nc3ccnc4cc(-c5ccc(CN6CCNCC6)o5)ccc34)cc2)nc1` [GW567142A], the potency estimated from few doses in the assay with AGK (compound concentrations: 100 nM and 1000 nM (sheet 'Samples'), CATDS: 1.95822774177494E-2) is 1230 nM; in the assay with MAPK7 (CATDS: 1.6423654132294602E-2), 2370 nM; with NEK3 (CATDS: 1.7301178546407801E-2), 1910 nM; with PKN2 (compound concentrations: 100 nM and 1000 nM (sheet 'Samples'), CATDS: 1.6443566928173701E-2), 2350 nM.
For the compound `Cc1cccc(-c2cc(-c3c[nH]nc3-c3ccccn3)ccn2)c1` [GW679395X], the potency estimated from few doses is 1130 nM in the assay with PRKDC and 1940 nM in the assay with T10.
Turning to `CCn1cc(-c2ccnc3[nH]c(-c4cccc(CN(C)C)c4)cc23)c(-c2ccc(NC(=O)N(C)C)cc2)n1` [GSK1070916], the potency estimated from few doses with MDN1 (setting [1]) was 2000 nM.
Regarding `CNC1=NC(=O)/C(=C/c2ccc3ncccc3c2)S1` [RO4595949-000], the potency estimated from few doses in the assay with MAP3K6 (CATDS: 5.3158736559022798E-2) was 1510 nM.
Regarding `Cl.O=C1N=C(NCc2ccccn2)S/C1=C\c1ccc2ncccc2c1` [RO4874953-001], the potency estimated from few doses in the assay with IRAK4 (CATDS: 7.1454413714057002E-2) was 1930 nM.
For `CN1C(=O)c2ccccc2N(C)c2nc(Nc3cnn(C4CCNCC4)c3)ncc21` [XMD-17-51], the potency estimated from few doses with MAPK7 (CATDS: 3.6148838376291702E-2) is 101 nM; in the assay on MARK2 (CATDS: 1.3481113896194E-2), 2050 nM; in the assay on MARK3 (CATDS: 1.4488422936038499E-2) it was 1430 nM.
For `COc1ccc(Nc2nccc(N3CCC(NC(=O)Nc4ccc5c(c4)OCO5)C3)n2)cc1` (stereo not shown) [GSK1379745A], the potency estimated from few doses in the assay with MDN1 (compound concentrations: 100 nM and 1000 nM (sheet 'Samples'), CATDS: 4.1972847016179399E-2) was 1360 nM; in the assay on RAB14 (compound concentrations: 100 nM and 1000 nM (sheet 'Samples'), CATDS: 3.8007636055388601E-2), 1680 nM.
As for `Cn1cc(C2=C(c3cn(CCCO)c4ccccc34)C(=O)NC2=O)c2ccccc21` [RO0317377-000], the potency estimated from few doses with PRKCD (CATDS: 9.7795114941797295E-2) was 2020 nM.
In the case of `COc1cccc(-n2ncc3c(N/N=C/c4ccc(C(=O)NCCN(C)C)cc4)ncnc32)c1.Cl` [GW784307A], the potency estimated from few doses with CAMKK2 (CATDS: 2.5303732707076199E-2) was 2120 nM.
`Fc1ccc(-c2c(-c3ccncc3)[nH]c3nccnc23)cc1` [RO1155697-000]: in the assay on AGK (setting [1]), the potency estimated from few doses was 1640 nM.
Turning to `CNC(=O)c1ccccc1Nc1nc(Nc2cccc(CS(C)(=O)=O)c2)ncc1C.O=CO` [GSK1520489A], the potency estimated from few doses was 1870 nM in the assay with IRAK4 (CATDS: 9.4049632429945695E-3), 1340 nM in the assay with LATS1 (CATDS: 9.9587793654228995E-3), 768 nM in the assay with RPS6KA3 (CATDS: 1.12432401151655E-2) and 504 nM in the assay with TBK1 (CATDS: 1.25946113140399E-2).
With `O=S(=O)(CCOCc1ccc(-c2ccc3ncnc(Nc4ccc(OCc5cccc(F)c5)c(Cl)c4)c3c2)o1)c1ccccc1` [GW615311X], the results for the potency estimated from few doses in the assay with MAP3K6 (CATDS: 2.8394321566467099E-2) and in the assay on NEK3 (CATDS: 2.1900299581920201E-2) were 1310 nM and 2460 nM, respectively.
In the case of `Nc1nc(N)c2nc(-c3ccccc3)[nH]c2n1` [SKF-12778], the potency estimated from few doses with JAK1 (setting [1]) is 953 nM; in the assay with PRKACB (setting [1]), 1790 nM; with PRKDC, 716 nM; with RAB14 (setting [1]), 1300 nM; in the assay on T10 it was 1130 nM.
For `COc1cc(F)c(F)c(F)c1C(=O)c1cnc(NC2CCN(S(C)(=O)=O)CC2)nc1N` [RO4600703-000], the potency estimated from few doses in the assay on MTHFD1 (setting [1]) was 1300 nM.
For the compound `Nc1c(C(=O)c2ccccc2)cnn1-c1ccc(F)cc1` [RO1151246-000], the potency estimated from few doses in the assay on PKN2 (setting [1]) is 1910 nM.
